According to ChEMBL document CHEMBL3988442, “University of Dundee, Small-Polar-MMV Screening Library” (2021):
The whole screen tested about 48,000 compounds, of which about 13,000 (27%) showed an effect of 50% or more. This is one part of the list.

tested on: Wolbachia pipientis; experiment: Anti-Wolbachia Cell-Based Screen; assay type: functional; parameters: scale not given: in the data most compounds retested in dose-response had high values; settings: 5 µM

| SMILES | Percent Effect [%] |
| --- | --- |
| O=C(c1cnccn1)N1CCCC(Cn2cc(C3CCCC3)nn2)C1 (stereo not given) | -14.19 |
| CCN(C(=O)CN1CCCC1c1ccc(OC)cc1)c1ccccc1 (stereo not given) | 3.138 |
| CN(C)C(CNc1c(NCc2ccco2)c(=O)c1=O)c1ccccc1 (stereo not given) | 131.6 |
| CC(C)N1CCC(Nc2ccn(C)n2)C1=O (stereo not given) | -18.51 |
| CCS(=O)(=O)N1CCCn2cnc(COc3cccnc3)c2C1.O=C(O)C(F)(F)F | 90.76 |
| NC(=O)CC1CCN(C(=O)NCc2ccc(-c3ccn[nH]3)cc2)CC1 | 131.5 |
| Cc1cc(NCC(=O)N(C)CC(F)(F)F)c(C(N)=O)cc1F | -3.816 |
| CN(Cc1ccco1)C1CCC12CCN(C(=O)c1ccco1)CC2.O=C(O)C(F)(F)F (stereo not given) | -7.154 |
| CC(C)CN1C[C@H]2CCN(c3ncccn3)CC[C@H]2S1(=O)=O.O=C(O)C(F)(F)F | -7.419 |
| O=C(Nc1ccccc1OCc1ccccn1)NC1CCOCC1 | 8.72 |
| O=C(c1[nH]nc(C2CC2)c1Cl)N1CCN(S(=O)(=O)c2ccccc2)CC1 | -6.506 |
| Cc1cnn(C2CN(Cc3nc(-c4cccnc4)no3)C2)c1 | 94.26 |
| CCOCC(=O)N1CC[C@H]2OCC[C@@H](c3nnc(C)o3)[C@H]2C1 | 13.01 |
| Cc1cnn(CC2CCCCN2c2nn3cc(C)nc3s2)c1 (stereo not given) | 94.21 |
| CC(C)(C)c1n[nH]c(C2CN(Cc3ncc[nH]3)CCO2)n1 (stereo not given) | -4.416 |
| CNS(=O)(=O)CC(=O)N(C1CC1)C1Cc2ccccc2C1 | 0.4054 |
| CCc1cc(N2CCC(F)(F)CC2)n2nc(C)c(C)c2n1 | -3.857 |
| CCN1CCCC(CNC(=O)CCc2ccc(OC)c(F)c2)C1 (stereo not given) | -5.052 |
| CCc1nc(C2CCCN2C(=O)CCNS(C)(=O)=O)no1 (stereo not given) | 1.725 |
| CN1CC[C@H](N(Cc2ccccc2)CC2CC2)C[C@H](O)C1 | 101.2 |
| COc1ccccc1C(=O)NC(CC(=O)O)c1cccs1 (stereo not given) | 13.12 |
| Cc1cccc(C(=O)N2CCCCC2c2ccc(CN(C)C)cc2)n1 (stereo not given) | -0.9167 |
| CN(C(=O)CN1CCCC1=O)C1CCCN(C2Cc3ccccc3C2)C1 (stereo not given) | -3.019 |
| O=C(NCc1cccs1)[C@H]1CO[C@H]2CCN(C3CCCC3)C[C@H]2C1.O=C(O)C(F)(F)F | 106.7 |
| NC(=O)CC1CCN(S(=O)(=O)N2CCCC2c2ccco2)CC1 (stereo not given) | -25.34 |

| SMILES | Percent Effect [%] |
| --- | --- |
| Cc1cc(N)nc(SC2CCN(c3ccccc3F)C2=O)n1 (stereo not given) | 10.35 |
| Nc1nc(CCC(=O)N2C[C@H](c3ccccc3)[C@@H](N)C2)cs1 | -7.394 |
| Cc1csc2ncc(-c3ccnc(N4CCCN(C)CC4)n3)c(=O)n12 | 84.49 |
| O=C(O)c1ccccc1-c1ccc(CN2CCC(CO)C2)cc1 (stereo not given) | 100.7 |
| O=C(Nc1ccccc1OCC1CCCCO1)c1ccc(O)nc1 (stereo not given) | 2.227 |
| c1ccc(Oc2cc(CNCC3CNc4ccnn4C3)ccn2)cc1 (stereo not given) | 3.776 |
| NC(=O)CC1CCN(CC(O)c2ccc(Br)cc2)CC1 (stereo not given) | 25.42 |
| c1ccc(-c2nc(CN3CCCC(Cn4cncn4)C3)co2)cc1 (stereo not given) | 5.722 |
| CC(C)C(C)N(C)Cc1nnc(-c2ccc(Br)s2)o1 (stereo not given) | 27.84 |
| O=C(NCCNS(=O)(=O)c1ccc2c(c1)CCCC2)c1ccoc1 | 1.057 |
| Cc1cccc(N2CC[C@@H]3[C@@H](CO[C@H]3CNC(=O)c3ccco3)C2)n1 | -1.973 |
| Cc1ccccc1C1(CNC(=O)c2cccc(S(C)(=O)=O)c2)CC1 | 2.045 |
| CN(C)c1cncc(C2CCN(CC3(O)CCCCC3)CC2)n1 | 90.17 |
| CC(C)Cc1ncc(CNc2cnccc2CO)s1 | 2.618 |
| c1ccc(-n2cncn2)c(CNCCn2cccn2)c1 | -10.78 |
| CN(Cc1ccco1)[C@@H]1CN(Cc2ccc(F)cc2)C[C@@H]2CCCO[C@@H]21.O=C(O)C(F)(F)F.O=C(O)C(F)(F)F | 20.99 |
| FC(F)(F)c1cccc(C2(CNCc3ccncc3)CCOCC2)c1 | -7.872 |
| Cc1nn(C)c(C)c1NC(=O)CNc1cccc(CC(F)(F)F)c1 | -3.048 |
| Cl.c1nc(CCC2CCCN2)cc(N2CCCCCC2)n1 (stereo not given) | 105.3 |
| Cn1ccc(CN2CCC(CCc3ccc(O)cc3)CC2)cc1=O | 11.88 |
| CN(Cc1cc(F)cc2cccnc12)CC1CCN(CCO)CC1 | -1.587 |
| Cc1noc(C)c1NS(=O)(=O)c1cc(Cl)c(Cl)c(C(=O)O)c1 | -2.046 |
| Cc1cccn2cc(CN3CCCC(c4noc(C5CC5)n4)C3)nc12 (stereo not given) | -10.66 |
| CC(C)c1noc(C(C)N2CCN(Cc3ccccc3C#N)CC2)n1 (stereo not given) | -2.438 |
| CCn1cc(Br)c(C(=O)NCc2cnn(C)c2)n1 | 103.9 |

| SMILES | Percent Effect [%] |
| --- | --- |
| CCN1CCC(NC(=O)CN2CCCCC2Cn2cc(C)cn2)CC1 (stereo not given) | 7.683 |
| COc1ccc(CC(=O)N2CCCC(Cn3cc(CN)nn3)C2)cc1 (stereo not given) | -29.22 |
| CS(=O)(=O)NC(=O)CCc1cccc(OC2CCCC2)c1 | 2.726 |
| CCOC(=O)CSc1ccc(-c2nc(CC)no2)cn1 | -9.081 |
| O=C(C1CC1)N1C[C@@H](F)[C@@H](OCc2nc3ccccc3o2)C1 | -16.99 |
| O=c1oc(-c2ccc(F)cc2)nn1CCS(=O)(=O)c1ccccc1 | 3.372 |
| CCc1nccn1C1CCCN(C(=O)CCCNc2ncccn2)C1 (stereo not given) | 1.367 |
| Cc1nnc(NCC2(c3ccccc3)CCC2)c(C#N)c1C | 7.557 |
| CN(CCn1ccc2ccccc21)C(=O)CS(C)(=O)=O | -3.366 |
| Cc1cc2n(n1)CC(CNCc1ccnc(-n3ccnc3C)c1)CN2 (stereo not given) | -4.434 |
| CC(C)C(=O)N1CC[C@@H]2[C@H](CC1)N(Cc1cccnc1)CCS2(=O)=O.O=C(O)C(F)(F)F.O=C(O)C(F)(F)F | 86.93 |
| O[C@H]1CC[C@@H](Cc2cc(-c3ccccn3)on2)O[C@@H]1CNCC1CC1 | 8.949 |
| CCOCC(=O)NCC1Cn2nnc(-c3cccc(F)c3)c2CO1 (stereo not given) | -1.189 |
| CC1(C)CC(N(Cc2ccccc2)Cc2ncc[nH]2)CC(C)(C)N1.O=C(O)CC(O)(CC(=O)O)C(=O)O | 109.1 |
| Cc1cc(CN(C)C(=O)C(c2ccccc2C)N(C)C)on1 (stereo not given) | -6.719 |
| Cc1nn(C)cc1-c1ccnc(N2CCN(c3ccccc3)C(=O)C2)n1 | -10.97 |
| Cc1ccc(CNCC2CCCN2c2cccnn2)s1 (stereo not given) | 110.2 |
| CC(C)c1cc(N2CCC(C(C)N3CCCC3)CC2)n2nccc2n1 (stereo not given) | -4.218 |
| CC(Cc1cccc(F)c1)C(=O)NS(=O)(=O)c1ccc2c(c1)OCCO2 (stereo not given) | -30.67 |
| O=C(Cc1cccc(F)c1)NCCNCc1ccco1 | -5.047 |
| CCN(CC)C(=O)Cn1ccc2cc(NC(=O)C3CCCO3)ccc21 (stereo not given) | -12.1 |
| O=C(O)C(F)(F)F.O=C1[C@H]2CN(c3ncccn3)C[C@H]2CN1Cc1ccncc1 | 3.817 |
| Cc1nc(NC(=O)N2CCCC(N(C)C)C2)nn1C (stereo not given) | -14.3 |
| O=C(NCc1ccccn1)[C@@]12CCO[C@@H]1CCN(Cc1ccccn1)C2.O=C(O)C(F)(F)F.O=C(O)C(F)(F)F.O=C(O)C(F)(F)F | 100.7 |
| COCCN1CCC(NC(=O)C2(c3cc(C)cc(C)c3)CC2)CC1 | 0.6832 |

| SMILES | Percent Effect [%] |
| --- | --- |
| CCCNC(=O)c1ccc2c(OC)n(C)nc2c1 | -11.42 |
| CC(C)COC(=O)N1CCCN(C(=O)c2ccnc(N(C)C)c2)CC1 | 6.425 |
| Cc1ocnc1C(=O)N1CC[C@@H](O)[C@@H](O)[C@H](N2CCC(F)(F)CC2)C1 | 120 |
| Cc1noc(C(C)Nc2ccc3oc(=O)[nH]c3c2)n1 (stereo not given) | -7.057 |
| O=C1COc2cc(C(=O)N3CCCC(n4ccnc4)C3)ccc2N1 (stereo not given) | -12.82 |
| O=C(Cn1[nH]c2ccccc2c1=O)N1CCCC(CC2CC2)(C(=O)O)C1 (stereo not given) | -7.331 |
| N#CCCCS(=O)(=O)NC(=O)c1cccc(Cl)c1F | -1.006 |
| O=C(CN1CCCc2sccc2C1=O)NC1CCc2nccn2C1 (stereo not given) | 7.867 |
| O=C1CC(c2cccs2)Cc2[nH]c(=O)c(C(=O)NC3CCCC3)cc21 (stereo not given) | 7.726 |
| Cc1cnc(-c2nc(O)c3c(n2)CN(C(=O)C2CCCC2)CC3)cn1 | 133.6 |
| CC(C)Cc1cc(NC(=O)c2ccccn2)n(C)n1 | 95.28 |
| COc1ccc(OCC(=O)NC(C)c2ccc(F)cc2)c(C(=O)O)c1 (stereo not given) | -8.723 |
| CN(C)S(=O)(=O)N1C[C@@H](OCc2ccccn2)[C@H]2OCCC[C@H]21 | -8.506 |
| CNC(=O)C1CN(C)CCN(C(=O)CCn2nnc3ccccc32)C1 (stereo not given) | 120.6 |
| COCCN1CCN(CC(C)(O)c2cccc(C(F)(F)F)c2)CC1 (stereo not given) | 78.04 |
| O=C(Cc1ccccc1Cl)NCC1CCN(Cc2ccsc2)CC1 | 104.9 |
| CC(C)=CCS(=O)(=O)Cc1nc(C(C)C)no1 | -0.5421 |
| CN1CCOC(CNCc2cccc(OC(F)(F)F)c2)C1 (stereo not given) | 76.13 |
| Cc1nc(CN2CCCC(NCc3ccc4ccccc4c3)C2)no1 (stereo not given) | 117 |
| Cc1ccc(N2CC3(COCCN(Cc4cnn(C)c4)C3)OCC2=O)s1.O=C(O)C(F)(F)F (stereo not given) | -8.814 |
| COc1ccc2c(c1)C(C(=O)N(C)CCn1ccnc1C)CC(=O)N2 (stereo not given) | -6.574 |
| Cc1c(O)oc(-c2ccc(Br)cc2)nc1=O | -7.091 |
| CC(=O)NC(C)(C)c1noc(C2(C#N)CCCCC2)n1 | -6.661 |
| NC(=O)Cn1ccnc1C1CCCN(Cc2nc3ccccc3s2)C1 (stereo not given) | 1.02 |
| Cc1ccc(CN2CCNC(=O)C2CC(=O)N2CCSCC2)o1 (stereo not given) | -50.4 |
